Assay outcomes as filed in PubChem BioAssay.
Rows were chosen to be rich in hits. Some 6.1% of all compounds tested hit in one or more screens of this group.
Gal4-VP16 FLuc: inhibits Gal4-VP16 luciferase reporter, ROR gamma counter-screen; Drosophila S2 Gal4-VP16 UAS-luciferase, luminescence, 20 h; Potency, µM (titrated, usually from 53.6 µM), for the others: at the highest dose activity, negative = inhibition, most hits filed as inhibitors; hit rate 3.5% among 310,000; AID 2546;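 note: Gal4-VP16 expression switched on by copper sulfate through the metallothionein promoter; % is set by controls: 0 for no effect and ±100 for the full control effect; nearly all actives have a fitted effect of over 50% in size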
TGFb inhibitor: inhibitors of TGF-b signaling; HepG2 CAGA-GFP TGF-b/SMAD3 reporter, GFP fluorescence, 18 h; TGF-beta stimulated, 500 pg/mL final; Potency, µM (titrated, usually from 46.1 µM), for the others: at the top dose activity, negative = inhibition, most hits filed as inhibitors; hit rate 1.2% among 410,000; note: % is set by controls: 0 for no effect and ±100 for the full control effect; nearly all actives have a fitted effect of over 65% in size
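Read-out: total well GFP (ex488/em500-530) summed from mean per-cell fluorescence. Cells: HEPG2 CAGA-GFP, 1% FBS DMEM, 18 h at 37 degrees C with 500 pg/mL final TGF-beta. Unstimulated wells served as the full-inhibition control; stimulated DMSO wells = 0%.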
HepG2 tox: counter-screen for TGF-b inhibitors: cytotoxicity in HepG2 cells | HepG2 CAGA-GFP viability, ATP luminescence, 18 h | Potency, µM (top dose mostly 46.1 µM), inactives show at the highest dose activity change, negative = cytotoxicity, hits mostly cytotoxic | hit rate 0.76% among 410,000
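HepG2 CAGA-GFP cells (1000/well, DMEM with 1% FBS) received compound, then TGF-beta at 500 pg/mL final, and were incubated 18 hours at 37 degrees C. Viability was read by CellTiter-Glo luminescence. Media-only wells were set as complete cell-killing and DMSO as no toxicity.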
ATXN2 expr inh: ATXN2 expression inhibition | Potency, µM (series often up to 57 µM), for the others: at the top dose activity change, negative = inhibition, actives largely listed as inhibitors | HEK-293 ATXN2-luciferase reporter, luminescence, 24 h | hit rate 0.72% among 360,000; note: % is set by controls: 0 for no effect and ±100 for the full control effect; nearly all actives have a fitted effect of over 55% in size
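ATXN2-luciferase reporter cells (luciferase flanked by upstream and downstream ATXN2 gene portions) were treated 24 h at 37 °C with compounds at up to 57 uM. SteadyGlo luminescence gave expression; GF-AFC fluorescence gave viability.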
RORgamma inh: ROR gamma (mouse) transcription inhibition; Potency, µM (titrated, usually from 53.6 µM), inactives show at the highest dose activity change, negative = inhibition, hits mostly inhibitors; hit rate 5.4% among 310,000; AID 2551; Drosophila S2 Gal4-RORgamma UAS-luciferase reporter, 20 h; note: % is set by controls: 0 for no effect and ±100 for the full control effect; nearly all actives have a fitted effect of over 60% in size
Target sequence (P51450 whole entry, looked up, the tested form may be a part): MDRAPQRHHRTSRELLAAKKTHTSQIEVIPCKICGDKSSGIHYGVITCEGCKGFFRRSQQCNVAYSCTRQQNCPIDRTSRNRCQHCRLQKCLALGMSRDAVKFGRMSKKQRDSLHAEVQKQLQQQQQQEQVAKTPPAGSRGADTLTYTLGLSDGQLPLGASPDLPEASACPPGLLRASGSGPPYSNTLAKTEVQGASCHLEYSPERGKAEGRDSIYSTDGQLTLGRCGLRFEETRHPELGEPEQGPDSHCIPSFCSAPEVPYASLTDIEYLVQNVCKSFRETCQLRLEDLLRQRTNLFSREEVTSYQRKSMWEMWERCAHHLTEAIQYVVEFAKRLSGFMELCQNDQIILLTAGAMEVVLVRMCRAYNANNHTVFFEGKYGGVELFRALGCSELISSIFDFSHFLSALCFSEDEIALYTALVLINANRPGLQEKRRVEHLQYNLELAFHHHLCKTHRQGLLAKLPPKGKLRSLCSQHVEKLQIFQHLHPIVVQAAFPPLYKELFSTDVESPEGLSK
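Schneider cells (Drosophila), stable Gal4 DBD–ROR gamma + UAS-luc; 1 hr cmpd preincubation; Cu2+ induction 700 uM final; 20 hr ambient; luminescence.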
ATXN viability: viability counter-screen for ATXN expression inhibitors | S2 cells (HEK-293 line with an ATXN2-luciferase reporter) viability, CellTiter-Fluor protease fluorescence, 24 h | Potency, µM (series often up to 56.7 µM), hits mostly cytotoxic | hit rate 0.49% among 400,000; note: nearly all actives have a fitted effect of over 40% in size
* = called active by the depositor; ! = repeats disagree; [ ] = remark or other dose. Calls come from the whole dose curve; as a rule, active = well fitted curve in the direction sought with a large enough effect; inconclusive = small, poorly fitted or top-dose-only effect, or another doubt; inactive = no such curve, though single readings can be large; an effect the other way counts as inactive or inconclusive. Potency is the fitted concentration of half-maximal effect.

Results for Cc1ccc2c(CC(=O)NC3=NCCS3)coc2c1 ?
Gal4-VP16 FLuc: inconclusive; TGFb inhibitor: 7%; HepG2 tox: -9%; ATXN2 expr inh: 17%; RORgamma inh: inconclusive; ATXN viability: inactive

How did Cc1nc2ccc(C(=O)OC(C)C(=O)c3c(C)[nH]c4ccccc34)cc2nc1C (configuration not stated) do in these assays?
TGFb inhibitor: 6%; HepG2 tox: -22%

What do the screens show for `CCOc1ccc(NC(=O)CNS(=O)(=O)c2ccc(Br)s2)cc1`?
TGFb inhibitor: -36%; HepG2 tox: -17%; ATXN2 expr inh: -13%; ATXN viability: inactive

How did c1ccc(Cn2sc(=Nc3ccccc3)nc2-c2ccccc2)cc1 do in these assays?
TGFb inhibitor: -3%; HepG2 tox: -21%

Results for O=C(N/N=C/c1ccoc1)c1cccc([N+](=O)[O-])c1 ?
Gal4-VP16 FLuc: inconclusive; TGFb inhibitor: 0%; HepG2 tox: -1%; ATXN2 expr inh: 7%; RORgamma inh: 11µM*; ATXN viability: inactive

How did Cc1ccc(C(=O)NNC2=Nc3cccc4cccc2c34)cc1 do in these assays?
Gal4-VP16 FLuc: 1.4µM*; TGFb inhibitor: -2%; HepG2 tox: -32%; ATXN2 expr inh: -12%; RORgamma inh: 0.89µM*; ATXN viability: inconclusive

Results for COc1ccc(C(=O)Nc2nnc(-c3ccco3)s2)cc1 ?
Gal4-VP16 FLuc: inconclusive; TGFb inhibitor: 1%; HepG2 tox: 7%; ATXN2 expr inh: 7.9µM*; RORgamma inh: -43%; ATXN viability: inconclusive

What do the screens show for `Cc1cc(C)c[n+](C2=C([O-])c3ccccc3C(=O)/C2=N\S(=O)(=O)c2cccs2)c1`?
Gal4-VP16 FLuc: -2%; TGFb inhibitor: inconclusive; HepG2 tox: -1%; ATXN2 expr inh: -4%; RORgamma inh: 32%; ATXN viability: inactive

Results for Cc1ccc(C(=O)Nc2ncn[nH]2)cc1 ?
Gal4-VP16 FLuc: 13µM*; TGFb inhibitor: -6%; HepG2 tox: 2%; ATXN2 expr inh: 4%; RORgamma inh: inconclusive; ATXN viability: inconclusive

Results for O=C1C(Cc2c[nH]c3ccccc23)NC(=S)N1C1CCCCC1 (configuration not stated) ?
Gal4-VP16 FLuc: inconclusive; TGFb inhibitor: -2%; HepG2 tox: -21%; ATXN2 expr inh: -14%; RORgamma inh: 20µM*; ATXN viability: inactive

Results for O=C(/C=C/c1ccc([N+](=O)[O-])s1)N1CCCCC1 ?
Gal4-VP16 FLuc: inconclusive; TGFb inhibitor: 13µM*; HepG2 tox: 11µM*; ATXN2 expr inh: inconclusive; RORgamma inh: 11µM*; ATXN viability: inconclusive

How did COc1ccccc1N1CCN(S(=O)(=O)c2ccc(-c3ccno3)cc2OC)CC1 do in these assays?
TGFb inhibitor: inconclusive; HepG2 tox: -23%; ATXN2 expr inh: -20%; ATXN viability: inactive

How did O=C1c2ccccc2C(=O)c2c(O)ccc(O)c21 do in these assays?
Gal4-VP16 FLuc: -10%; RORgamma inh: -30%

What do the screens show for `COC(=O)c1cc2oc3ccccc3c2n1CC(=O)Nc1ccc(F)c(Cl)c1`?
HepG2 tox: -16%

Results for CCCN1C=CC(=C2C(=O)c3ccccc3C2=O)C=C1 ?
Gal4-VP16 FLuc: 0.25µM*; TGFb inhibitor: 5%; HepG2 tox: 7.1µM*; ATXN2 expr inh: inconclusive; RORgamma inh: 1.1µM*; ATXN viability: inconclusive

What do the screens show for `O=C(N/N=C\c1cc(Br)cs1)C1COc2ccccc2O1` (configuration not stated)?
Gal4-VP16 FLuc: inconclusive; TGFb inhibitor: -3%; HepG2 tox: -19%; ATXN2 expr inh: -25%; RORgamma inh: 10µM*; ATXN viability: inactive

How did C(=N\Nc1nc(Nc2ccccc2)nc(Nc2ccccc2)n1)/c1cccnc1 do in these assays?
Gal4-VP16 FLuc: inconclusive; TGFb inhibitor: -6%; HepG2 tox: -42%; ATXN2 expr inh: -6%; RORgamma inh: inconclusive; ATXN viability: inconclusive

How did CCN(CC)c1ccc(/C=C/c2nc3ccccc3s2)cc1 do in these assays?
Gal4-VP16 FLuc: 7.1µM*; RORgamma inh: 1.6µM*

What do the screens show for `CC(=O)[C@]1(O)Cc2c(O)c3c(c(O)c2[C@@H](O[C@H]2C[C@H](N)[C@H](O)[C@H](C)O2)C1)C(=O)c1c(O)cccc1C3=O`?
Gal4-VP16 FLuc: 7.1µM*; RORgamma inh: 3.5µM*

What do the screens show for `CCOC(=O)c1c(NC(=O)COc2ccc(F)cc2)sc2c1CCC(C)C2` (configuration not stated)?
TGFb inhibitor: 4%; HepG2 tox: -10%; ATXN2 expr inh: -7%; ATXN viability: inactive

What do the screens show for `O=C(Nc1ccccn1)c1ccc(Cl)s1`?
Gal4-VP16 FLuc: -3%; TGFb inhibitor: -4%; HepG2 tox: -17%; ATXN2 expr inh: 29%; RORgamma inh: -8%; ATXN viability: inactive

How did CN(C)c1ccc(/C=C/c2nc3ccccc3s2)cc1Cl do in these assays?
TGFb inhibitor: inconclusive; HepG2 tox: -34%

How did COc1ccc(OC)c2c(/C=C/c3c(C)[nH]c4ccccc34)ccnc12 do in these assays?
TGFb inhibitor: inconclusive; HepG2 tox: -96%

Results for O=[N+]([O-])c1cncc([N+](=O)[O-])c1Nc1cccc(O)c1 ?
Gal4-VP16 FLuc: 11µM*; TGFb inhibitor: inconclusive; HepG2 tox: -29%; ATXN2 expr inh: 20µM*; RORgamma inh: inconclusive

What do the screens show for `Cc1cc(NCc2ccccc2)nc2ccccc12`?
Gal4-VP16 FLuc: 6%; TGFb inhibitor: 0%; HepG2 tox: -11%; ATXN2 expr inh: 4%; RORgamma inh: 40%; ATXN viability: inactive

Results for Cc1ccc(Cn2c(SCc3ccc(C(=O)N4CCCCC4)cc3)nc3ccncc32)cc1 ?
TGFb inhibitor: 11µM*; HepG2 tox: -33%

How did C/C(=N\NC(=O)C1CC1)c1ccc(C(C)(C)C)cc1 do in these assays?
Gal4-VP16 FLuc: -1%; TGFb inhibitor: -9%; HepG2 tox: -1%; ATXN2 expr inh: 2%; RORgamma inh: 31%; ATXN viability: inactive

How did CN1CCc2c(sc3c2C(=O)NC(c2cn(Cc4ccccc4)c4ccccc24)N3)C1 (configuration not stated) do in these assays?
Gal4-VP16 FLuc: -1%; TGFb inhibitor: 1.3µM*; HepG2 tox: -54%; ATXN2 expr inh: inconclusive; RORgamma inh: -2%; ATXN viability: inactive

What do the screens show for `CC1CCCC(NCC(O)COC(c2ccc(F)cc2)c2ccc(F)cc2)C1C` (configuration not stated)?
Gal4-VP16 FLuc: -6%; TGFb inhibitor: inconclusive; HepG2 tox: 22µM*; ATXN2 expr inh: inconclusive; RORgamma inh: inconclusive; ATXN viability: inconclusive
